Most compounds without a hit are left out; they make up all but 6.6% or so of the library.
KB-3-1 tox = kills parental KB-3-1 adenocarcinoma cells. KB-3-1 viability, CellTiter-Glo ATP luminescence, 72 h. hit rate 1.4% among 400,000. Potency, µM (titrated, usually from 46.1 µM), usual class: cytotoxic; also: % is scaled to controls: 0 for no effect and ±100 for the full control effect; nearly all actives have a fitted effect of over 60% in size
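Using CellTiter-Glo luminescence, growth of non-resistant KB-3-1 adenocarcinoma cells is assessed 72 h after pin-tool compound addition at 37 °C. Normalized responses across the concentration series yield fitted curves.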
HepG2 tox = kills HepG2 cells in TGF-b inhibitor counter-screen | HepG2 CAGA-GFP viability, ATP luminescence, 18 h | Potency, µM (series often up to 46.1 µM), for inactives: at the highest dose activity change, negative = cytotoxicity, actives largely listed as cytotoxic | hit rate 0.76% among 410,000
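HepG2 CAGA-GFP cells (1000/well, DMEM with 1% FBS) received compound, then TGF-beta at 500 pg/mL final, and were incubated 18 hours at 37 degrees C. Viability was read by CellTiter-Glo luminescence. Media-only wells were set as complete cell-killing and DMSO as no toxicity.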
TGFb SMAD3 inh = blocks TGF-b signaling; HepG2 CAGA-GFP TGF-b/SMAD3 reporter, GFP fluorescence, 18 h; TGF-beta stimulated, 500 pg/mL final; Potency, µM (series often up to 46.1 µM), without a hit: top-dose activity, negative = inhibition, actives largely listed as inhibitors; hit rate 1.2% among 410,000; also: % is scaled to controls: 0 for no effect and ±100 for the full control effect; nearly all actives have a fitted effect of over 65% in size
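Inhibition was scored as loss of TGF-beta-induced (500 pg/mL final, 18 hours, 37 degrees C) GFP in HEPG2 cells carrying a CAGA-GFP reporter, in DMEM with 1% FBS. Well GFP was summed per cell; Activity was normalised to unstimulated and stimulated DMSO wells, then concentration-response fitting.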
HT1080 IDH1KD tx = toxicity to HT-1080 IDH1 knockdown cells (counter line); HT-1080 IDH1 knockdown viability, ATP luminescence, 48 h; Potency, µM (series often up to 46.1 µM), inactives show at the highest dose activity, negative = toxicity, usual class: cytotoxic; hit rate 2% among 360,000;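 also: 0% = DMSO wells and -100% = cell-free medium wells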
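Cytotoxicity counter-line: IDH1KD HT-1080, 48 h, CellTiter-Glo. Curves classed by r2, magnitude and activity.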
KB-V1 cytotox = kills drug-selected multidrug resistant KB-V1 cells. KB-V1 MDR cells viability, CellTiter-Glo, 72 h. Potency, µM (top dose mostly 46.1 µM), usual class: cytotoxic. hit rate 3.4% among 400,000. AID 1347076; also: % is scaled to controls: 0 for no effect and ±100 for the full control effect; nearly all actives have a fitted effect of over 60% in size
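Cytotoxicity toward P-gp-expressing KB-V1 cells was determined as loss of CellTiter-Glo luminescence after 72 h at 37 degrees C. Compounds were tested in quantitative HTS format across a concentration range, with curves fitted to normalized data.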
HT1080-NT tox = kills 2HG-producing HT-1080-NT fibrosarcoma cells | HT-1080-NT fibrosarcoma viability, CellTiter-Glo ATP luminescence, 48 h | Potency, µM (top dose mostly 46.1 µM), without a hit: at the highest dose activity, negative = less viability, actives largely listed as cytotoxic | hit rate 1.6% among 360,000 | AID 686970;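 also: NT is the 2HG producing partner of a matched IDH1 knockdown line; 0% = DMSO-treated cells and -100% = media-only wells without cells; nearly all actives have a fitted effect of over 55% in size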
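Compounds were tested in concentration-response format on HT-1080-NT cells for 48 hours at 37 degrees C. Cell viability came from CellTiter-Glo luminescence; curves were classified by r2, response magnitude and activity.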
* = called active by the depositor; i = inactive; ? = inconclusive; nt = no result given. Calls follow the shape of the dose curve; as a rule, active = well fitted curve in the direction sought with a large enough effect; inconclusive = small, poorly fitted or top-dose-only effect, or another doubt; inactive = no such curve, though single readings can be large; an effect the other way counts as inactive or inconclusive. Potency is read from the fitted curve at half-maximal effect.

SMILES	KB-3-1 tox	HepG2 tox	TGFb SMAD3 inh	HT1080 IDH1KD tx	KB-V1 cytotox	HT1080-NT tox
CC(=NNC(=S)N1CC2CCC(CC2)C1)c1ccccn1	?	12.6µM*	?	-16.9%	?	-22.9%
Cc1noc(Cn2c(=O)c3cc4c(cc3n(CC(=O)Nc3cccc(Cl)c3)c2=O)OCO4)n1	i	-1.3%	-11.9%	nt	i	nt
COc1cccc(NC(=O)c2ccc3c(c2)OCCO3)c1	?	14.1µM*	-23.5%	?	i	?
COc1cccc(/C=N/Nc2nc3ccccc3n3cnnc23)c1O	?	-12.3%	0.0%	?	6.51µM*	-25.6%
CC(C)(C)n1ncc2c(=O)n(Cc3cc(C(F)(F)F)ccc3Cl)cnc21	nt	-17.4%	5.7%	nt	nt	nt
CCOC(=O)c1nc(S(C)(=O)=O)ncc1Cl	i	11.2µM*	?	6.31µM*	i	8.91µM*
CN1CCN(CCCNC(=O)c2ccc(/C=C3\Sc4ccccc4N(Cc4ccccc4F)C3=O)cc2)CC1	i	-34.1%	?	?	i	23.1µM*
Nc1ncnc2c1C1(CCCCC1)Cc1ccccc1-2	?	-15.3%	?	-7.3%	23.1µM*	3.0%
Cc1ccccc1C(c1c(C)n(C)n(-c2ccccc2)c1=O)c1c(C)n(C)n(-c2ccccc2)c1=O	i	1.5%	0.1%	nt	i	nt
COc1ccc(/C=N/Nc2nccnc2Cl)cc1	i	7.94µM*	-0.3%	11.2µM*	i	10µM*
COC(=O)c1nn(Cc2ccccc2)c(=O)c2ccccc12	i	-4.8%	-7.2%	20.7%	16.4µM*	4.8%
Nc1nc(Cl)cc(N2CCCC2)n1	i	-2.5%	4.1%	0.0%	i	6.5%
CCOC(=O)CCN(c1ccccc1)S(=O)(=O)c1cc(-c2cc(C)no2)ccc1C	nt	9.8%	0.0%	nt	nt	nt
Cc1ccc(S(=O)(=O)Nc2nc3ccccc3nc2NCc2ccco2)cc1	i	-33.3%	-7.1%	10µM*	?	?
Cc1scc(C(=O)N2CCN(S(C)(=O)=O)CC2)c1-c1ccccc1	i	-23.9%	1.8%	-10.0%	23.1µM*	3.7%
CN(Cc1ccc(Cl)cc1Cl)C(=O)c1cccc(S(=O)(=O)NCc2ccccc2)c1	?	-31.4%	?	-6.5%	5.17µM*	-2.0%
CN(Cc1cccs1)C(=O)c1ccc(S(=O)(=O)N2CCCCC2)cc1	i	10.8%	10.7%	-5.2%	?	24.0%
Oc1c(CN2CCCCC2)cc(COCc2ccccc2)c2cccnc12	5.17µM*	-93.1%	?	2.91µM*	?	7.31µM*
O=C(c1ccc(NS(=O)(=O)c2cccc(C(F)(F)F)c2)cc1)N1CCCC1	nt	-6.3%	-13.3%	-11.4%	nt	3.6%
O=C(CCSC1=NCCCN1)c1ccc(F)cc1	i	-9.3%	-30.4%	1.7%	i	-2.7%
COc1ccc(CCC(=O)Nc2cc([N+](=O)[O-])ccc2OC)cc1	i	7.7%	9.3%	-5.3%	20.6µM*	13.4%
C(=Nc1ccc(/C=C/c2ccnc3ccccc23)cc1)c1ccc2c(c1)OCO2	i	-37.1%	0.3%	nt	i	nt
Cc1cc(C)cc(NC(=O)C(CC(C)C)NC(=O)C2CCCCC2)c1 (stereo not given)	i	-16.6%	-3.0%	nt	i	nt
COc1ccc(/C=N\NC(=O)c2ccc([N+](=O)[O-])cc2)cc1COc1c(F)c(F)cc(F)c1F	i	-49.9%	0.355µM*	-4.3%	i	-2.0%
CCOC(=O)c1[nH]c2ccc(OC)cc2c1NC(=S)N1CCN(C(=O)OCC)CC1	i	-7.5%	-7.3%	-1.8%	i	-0.4%
Cc1ccc(C2=C(O)C(=O)C(c3ccc(C)cc3)=C(O)C2=O)cc1	?	-38.7%	0.0%	-0.1%	14.6µM*	0.2%
COc1ccc(C(=O)N[C@H](C(=O)NCCCn2nc(C)cc2C)C(C)C)cc1	i	9.5%	-4.3%	14.2%	14.6µM*	10.2%
CCOCCCNC(=O)c1ccc(Cn2c(=S)[nH]c3c([nH]c4ccc(OC)cc43)c2=O)cc1	i	24.3%	19.9%	-5.5%	i	-0.8%
CCc1cccc(NC(=O)C(Cc2ccccc2)NS(=O)(=O)c2ccc3c(c2)c(=O)n(C)c(=O)n3C)c1 (stereo not given)	i	-31.5%	4.47µM*	nt	i	nt

Source: PubChem BioAssay
